From PubChem BioAssay AID1745853 (National Center for Advancing Translational Sciences (NCATS), 2022)
About 970 (3.9%) of roughly 25,000 compounds were called active. Another 8% or so got no clear call; they are omitted. The sample holds actives, similar compounds and a random draw of the others, so the mix is not that of the screen. How the calls were made is not given here.

How the values were obtained:
Test in all cases: Primary Screen for Target Class Profiling of Small Molecule Inhibitors of Methyltransferases
[1] = molecular target: Catechol O-methyltransferase (Homo sapiens) (UniProt P21964); settings: purified enzyme, MTase-Glo SAH luminescence; activity change, negative = inhibition: at 40 µM, stronger effect = lower value; outcome: 40 uM
Catechol O-methyltransferase (Homo sapiens), sequence (P21964 whole entry, looked up): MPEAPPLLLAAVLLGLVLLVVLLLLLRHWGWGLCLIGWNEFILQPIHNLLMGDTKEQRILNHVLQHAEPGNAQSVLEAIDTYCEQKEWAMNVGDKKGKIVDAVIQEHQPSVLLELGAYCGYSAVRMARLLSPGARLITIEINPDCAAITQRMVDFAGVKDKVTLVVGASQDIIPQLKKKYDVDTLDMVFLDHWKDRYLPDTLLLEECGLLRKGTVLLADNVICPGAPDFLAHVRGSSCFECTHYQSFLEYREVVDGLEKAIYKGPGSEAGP
Excerpt: (§1) PI: Matthew D. Hall Ph.D. and Quinlin M. Hanson Ph.D.
(§2) National Center for Advancing Translational Sciences (NCATS)
(§3) National Institute of Health (NIH), Rockville, MD
(§4) Target class profiling (TCP) is a chemical biology approach amenable to investigating understudied biological targets. TCP is achieved by developing a generalizable assay platform and applying it to screen a curated set of compound libraries against representative members of a target class. Small molecule methyltransferases (SMMTase) are a subclass of methyltransferase that act on metabolites to modulate signaling pathways, metabolize xenobiotics, or balance the available methyl pool. We screened four curated libraries totaling 27,574 unique compounds against the SMMTases nicotinamide N-methyltransferase (NNMT), phenylethanolamine N-methyltransferase (PNMT), histamine N-methyltransferase (HNMT), glycine N-methyltransferase (GNMT), catechol O-methyltransferase (COMT), and guanidinoacetate N-methyltransferase (GAMT). The data generated by this TCP can be leveraged for informed tool molecule development. For example, in the associated publication we identified a chemotype of HNMT-selective inhibitors. Additionally, we identified a putative SMMTase-selective inhibitor with potential as a tool molecule for studying broader methyltransferase biology.
(§5) High-through put screening assays were developed at the National Center for Advancing Translational Science (NCATS) for the enzymes NNMT, PNMT, HNMT, GNMT, COMT, and GAMT. Enzymatic activity was measured as a function of SAM cofactor conversion using the MTase Glo kit (Promega) for all enzymes. All assays were performed in 1536-well format with substrates and SAM concentrations at KM values. Enzyme concentration and assay timing were optimized for 10-20% SAM conversion. Initial screening of 27,574 compounds was done as single-point assays using the highest compound concentration (40 uM). […] These compounds were replated in 11-point dose response and assayed against NNMT, PNMT, HNMT, GNMT, COMT, GAMT, and a counter-assay. The IC50 and efficacy (maximal response) values were determined for each dose-response curve. These values are also accounted for in the area under the curve (AUC) values.
(§6) PROTOCOL TABLE (as described by Inglese J, Shamu CE and Guy RK. 2007)
(§7) SEQUENCE No. (e.g., 1, 2, 3, etc.); […] (e.g., Cells, Incubation, Reagent, etc.); VALUE; DESCRIPTION.
(§8) 1; Reagent; 2 uL; SMMTase Enzyme (2x) in reaction buffer, columns 1- 48.
(§9) 2; Reagent; 1 uL; SAM (4x) in reaction buffer, columns 1-48.
(§10) 3; Controls; 23 nL; DMSO in column 4; sinefungin in DMSO (0 uM - 40 uM) in 7-point 1:2 dilution series (n = 2) in column 2.
(§11) 4; Compounds; 23 nL; Columns 5-48.
(§12) 5; Reagent; 1 uL; Substrate (4x) in reaction buffer, columns 2-48.
(§13) 6; Time; 20-30 min; Incubation.
(§14) 7; Reagent; 1 uL; MTase-Glo reagent (5X), columns 1-48.
(§15) 8; Time; 30 min; Incubation.
(§16) 9; Reagent; 5 uL; MTase-Glo Detection reagent, columns 1-48.
(§17) 10; Time; 30 min; Incubation, luminescence evolution.
(§18) 11; Detection; Luminescence; ViewLux uHTS Microplate Imager (PerkinElmer).
(§19) NOTES (numbers refer to Sequence numbers above)
(§20) 1, 2, 5. White Medium Binding Greiner 1536-well plates (Cat #789175-F, Greiner Bio-One, Monroe, NC); Reaction buffer: 50 mM Tris, pH 8.0, 3 mM MgCl2, 1 mM EDTA, 50 mM NaCl, 1 mM DTT, and 0.1 mg/mL BSA. Evaporation was prevented by covering assay plates with metal lids containing holes to allow gas diffusion.
(§21) 1. Six SMMTase were profiled: HNMT, GNMT, PNMT, COMT, NNMT, GAMT
(§22) 5. The corresponding substrate was used for each enzyme: HNMT - 5.3 uM Histamine; GNMT - >500 uM Glycine; PNMT - 16.2 uM Norephinephrine; COMT - 13.7 uM Norephinephrine; NNMT - 3.8 uM Nicotinamide; GAMT - 2.5 uM Guanidinoacetate.6, 8, 10. Room temperature
(§23) 6. Final reaction conditions: 10 nM COMT, 5 uM SAM, 15 uM norepinephrine, 50 mM Tris, pH 8.0, 3 mM MgCl2, 1 mM EDTA, 50 mM NaCl, 1 mM DTT, and 0.1 mg/mL BSA; refer to tables 2 and S1 for specific timing.
8. […]

[2] = molecular target: Glycine N-methyltransferase (Homo sapiens) (UniProt Q14749); settings: purified enzyme, MTase-Glo SAH luminescence; measured here: GNMT inhibition; at 40 µM; stronger effect = lower value
Glycine N-methyltransferase (Homo sapiens), sequence (Q14749 whole entry, looked up): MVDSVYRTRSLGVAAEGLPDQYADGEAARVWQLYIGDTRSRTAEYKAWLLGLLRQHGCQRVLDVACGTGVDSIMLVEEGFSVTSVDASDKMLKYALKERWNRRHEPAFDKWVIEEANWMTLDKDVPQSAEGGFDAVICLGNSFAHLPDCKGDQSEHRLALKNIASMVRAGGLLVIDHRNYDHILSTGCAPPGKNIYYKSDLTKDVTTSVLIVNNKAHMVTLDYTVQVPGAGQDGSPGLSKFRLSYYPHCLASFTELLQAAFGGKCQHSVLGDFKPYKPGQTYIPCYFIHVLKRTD
Excerpt: as §1, §2, §3, §4, §5, §6, §7, §8, §9, §10, §11, §12, §13, §14, §15, §16, §17, §18, §19, §20, §21, §22, §23
8. […]

[3] = molecular target: Guanidinoacetate N-methyltransferase (Homo sapiens) (UniProt Q14353); settings: purified enzyme, MTase-Glo SAH luminescence; measured here: GAMT inhibition; at 40 µM; stronger effect = lower value
Excerpt: as §1, §2, §3, §4, §5, §6, §7, §8, §9, §10, §11, §12, §13, §14, §15, §16, §17, §18, §19, §20, §21, §22, §23
8. […]

[4] = molecular target: Histamine N-methyltransferase (Homo sapiens) (UniProt P50135); settings: purified enzyme, MTase-Glo SAH luminescence; measured here: HNMT inhibition; at 40 µM; stronger effect = lower value
Histamine N-methyltransferase (Homo sapiens), sequence (P50135 whole entry, looked up): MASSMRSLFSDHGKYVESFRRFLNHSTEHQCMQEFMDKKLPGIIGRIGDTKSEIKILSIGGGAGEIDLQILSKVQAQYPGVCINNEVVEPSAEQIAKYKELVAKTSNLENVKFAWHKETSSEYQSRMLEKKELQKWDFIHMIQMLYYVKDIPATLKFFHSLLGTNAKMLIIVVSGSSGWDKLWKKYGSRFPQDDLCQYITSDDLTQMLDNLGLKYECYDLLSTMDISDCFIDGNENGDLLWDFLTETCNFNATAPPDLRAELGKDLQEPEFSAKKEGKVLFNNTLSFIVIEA
Excerpt: as §1, §2, §3, §4, §5, §6, §7, §8, §9, §10, §11, §12, §13, §14, §15, §16, §17, §18, §19, §20, §21, §22, §23
8. […]

[5] = molecular target: Nicotinamide N-methyltransferase (Homo sapiens) (UniProt P40261); settings: purified enzyme, MTase-Glo SAH luminescence; measured here: NNMT inhibition; at 40 µM; stronger effect = lower value
Nicotinamide N-methyltransferase (Homo sapiens), sequence (P40261 whole entry, looked up): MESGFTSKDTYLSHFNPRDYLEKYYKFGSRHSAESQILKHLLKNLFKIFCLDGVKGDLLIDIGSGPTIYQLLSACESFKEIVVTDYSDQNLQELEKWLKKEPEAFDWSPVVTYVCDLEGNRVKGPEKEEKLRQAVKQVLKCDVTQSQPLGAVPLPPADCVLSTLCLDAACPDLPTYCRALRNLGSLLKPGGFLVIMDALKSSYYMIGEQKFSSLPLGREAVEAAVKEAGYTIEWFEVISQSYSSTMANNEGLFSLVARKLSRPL
Excerpt: as §1, §2, §3, §4, §5, §6, §7, §8, §9, §10, §11, §12, §13, §14, §15, §16, §17, §18, §19, §20, §21, §22, §23
8. […]

[6] = molecular target: Phenylethanolamine N-methyltransferase (Homo sapiens) (UniProt P11086); settings: purified enzyme, MTase-Glo SAH luminescence; measured here: PNMT inhibition; at 40 µM; stronger effect = lower value
Phenylethanolamine N-methyltransferase (Homo sapiens), sequence (P11086 whole entry, looked up): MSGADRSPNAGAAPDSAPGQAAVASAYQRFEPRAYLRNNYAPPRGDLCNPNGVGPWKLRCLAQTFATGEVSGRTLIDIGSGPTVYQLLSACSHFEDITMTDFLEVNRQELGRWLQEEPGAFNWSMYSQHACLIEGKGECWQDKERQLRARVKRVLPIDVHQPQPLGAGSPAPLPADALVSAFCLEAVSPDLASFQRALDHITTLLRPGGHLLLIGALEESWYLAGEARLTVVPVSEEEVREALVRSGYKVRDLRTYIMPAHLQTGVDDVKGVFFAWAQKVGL
Excerpt: as §1, §2, §3, §4, §5, §6, §7, §8, §9, §10, §11, §12, §13, §14, §15, §16, §17, §18, §19, §20, §21, §22, §23
8. […]
On the % scale 0 is the no-effect control and ±100 the full control effect.

Structure (SMILES)	activity change, negative = inhibition [1]	activity change, negative = inhibition [2] [%]	activity change, negative = inhibition [3] [%]	activity change, negative = inhibition [4] [%]	activity change, negative = inhibition [5] [%]	activity change, negative = inhibition [6] [%]
O=C1NC(=NC2CCCC2)C2(CCCN([S+](=O)([O-])c3ccccc3)C2)N1c1cccnc1 (stereo unspecified)	-0.276% (inactive)	-3.99	-4.94	-1.01	-11	-21.7
CCNC(=O)C#Cc1ccc2c(C(=Nc3ccc(CN(C)C)cc3)c3ccccc3)c(O)[nH]c2c1	-18.4% (active)	-35.9	-5.11	-64.7	-34.2	-13.1
CCn1c(=O)n(CC)c2cc(S(=O)(=O)Nc3ccc(Br)c(C)c3)c(Cl)cc21	-4.03% (inactive)	-3.14	3.91	-0.387	-1.18	-4.27
CC1(C)CCC(C)(C)c2cc3c(cc21)Sc1ccccc1N=C3c1ccc(C(=O)O)cc1	9.33% (inactive)	1.76	4.41	11.6	-26.9	3.91
O=C(N[C@@H]1CN(c2ccncn2)C[C@H]1CO)C1CCCC1	-2.82% (inactive)	-3.56	-4.46	-1.77	-6.98	-3.66
COC(=O)CCc1cc2ccoc2c(OC)c1O[C@@H]1O[C@H](CO)[C@@H](O)[C@H](O)[C@H]1O	2.02% (inactive)	2.54	4.92	10.2	-6.92	6.11
